The source made the active and inactive calls. No rule for the calls is given here.

For this assay, the target named is Pantothenate synthetase (Mycobacterium tuberculosis (strain ATCC 25618 / H37Rv)) (UniProt P9WIL5). Put plainly: Recombinant Mtb pantothenate synthetase (PanC) inhibitors, coupled enzyme, confirmatory (AID 375).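 Also: 0% = full reaction with vehicle and 100% = no enzyme background.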 As to conditions: coupled enzyme assay; at 10 µM, stronger effect = higher value.
Chain of Pantothenate synthetase (Mycobacterium tuberculosis (strain ATCC 25618 / H37Rv)) (P9WIL5 whole entry, looked up): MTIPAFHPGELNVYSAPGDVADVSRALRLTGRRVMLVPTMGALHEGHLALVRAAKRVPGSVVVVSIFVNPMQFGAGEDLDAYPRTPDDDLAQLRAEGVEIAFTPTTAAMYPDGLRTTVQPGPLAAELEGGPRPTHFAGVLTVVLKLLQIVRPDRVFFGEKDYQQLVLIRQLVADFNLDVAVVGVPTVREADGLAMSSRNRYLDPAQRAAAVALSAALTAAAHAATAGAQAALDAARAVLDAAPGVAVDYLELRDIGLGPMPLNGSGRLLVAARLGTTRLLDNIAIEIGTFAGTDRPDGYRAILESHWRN
In general, inhibition refers to how much of the control response was suppressed. Consider `Cc1ccc(-n2nnnc2SCC(=O)N2CCc3ccccc3C2)cc1`, for which the inhibition was 4% (inactive).
For `CCCCOc1ccc(C(=O)Nn2cnnc2)cc1` the value was 1% (inactive).
In the case of `CCOC(=O)/N=C(/NC(=O)Nc1ccc(C(=O)OCC)cc1)OC`, the inhibition was 0% (inactive).
For `CCCOC(=O)C1C2C=CC3(CN(c4cccc(Cl)c4)C(=O)C13)O2` (stereo not drawn) the value was 0% (inactive); for `O=C(c1ccccc1)c1ccncc1`, 10% (inactive); for `COc1ccc(OC)c(S(=O)(=O)N2CCC(C(=O)NCc3ccccc3OC)CC2)c1`, 0% (inactive).
Regarding `O=c1c2[nH]c3ccc(Cl)cc3c2ncn1Cc1ccccn1`, the inhibition is 0% (inactive).
Under `O=C(Cc1cccs1)NCc1ccc(F)cc1` stands 0% (inactive); under `CCC(Sc1nc(-c2ccccc2)c(C#N)c(=O)[nH]1)C(=O)Nc1cc(C)on1` (stereo not drawn), 0% (inactive).
With `Cc1cccc(C2CC(c3ccc(Br)cc3)Nc3nc(N)nn32)c1` (stereo not drawn), the inhibition was 0% (inactive).
Under `C=CCOc1ccc(/C(O)=C2\C(=O)C(=O)N(CCOC)C2c2cccnc2)cc1` (stereo not drawn) stands 0% (inactive); under `O=C(c1ncc[nH]1)c1ccccc1C(=O)N1CCOCC1`, 1% (inactive).
Under `O=C(Nc1ccon1)c1csc2c1CCCC2` stands 6% (inactive); under `CCc1nnc(NC(=O)c2ccc(COc3ccc(C)cc3)o2)s1`, 1% (inactive); under `COc1ccc(CNC(=O)c2ccc(CN3CCOCC3)cc2)cc1`, 8% (inactive).
Under `CCCCOC(=O)CSc1nc2c(cc1C#N)C(=O)CC(C)(C)C2` stands 0% (inactive).
Regarding `Cc1nnc(SCC(=O)Nc2c(Cl)cccc2Cl)[nH]c1=O`, the inhibition was 0% (inactive).
Turning to `CCCNS(=O)(=O)c1ccc(OCC(=O)NCc2ccco2)cc1`, the inhibition was 2% (inactive).

The values above are taken from PubChem BioAssay.
